Reference: ChEMBL document CHEMBL4513216, “Probing the Open Global Health Chemical Diversity Library for Multistage-Active Starting Points for Next-Generation Antimalarials” (ACS Infect Dis, 2020)
About 8,600 (12%) of roughly 69,000 compounds showed an effect of 50% or more. This excerpt belongs to a sample that is enriched for strong results.

Each molecule was assayed on Plasmodium berghei (assay: Screen against P. berghei liver stage (PbLuc), transformed with Luciferase, at 10uM). Settings: tested at 10 uM.
Format: functional, HepG2

| SMILES | INHIBITION [%] |
| --- | --- |
| O=C(C1CC1)N1CC[C@H]2C(=O)N(c3ccsc3)CCO[C@H]2C1 | 33 |
| Cc1nnc(CN2CCCC2c2ccc(C(C)(C)C)cc2)o1 (stereo unspecified) | 38.8 |
| COCCN(C)C[C@@H]1CN(C(=O)c2c(F)ccc(OC)c2F)C[C@@H]1CO | 84.4 |
| O=C(NCC1(COc2cnccn2)C[C@@H](O)[C@@H](O)C1)C1CC1 (stereo partly specified) | 18.2 |
| CC(NC(=O)C1CCN(C(=O)C2CC2)CC1)c1nncn1C(C)C (stereo unspecified) | 44 |
| Cc1cc(N2CCC(Cc3cccnc3)C2)ncn1 (stereo unspecified) | -2.09 |
| Cc1ncc(CN2CCCN(Cc3noc(C4CC4)n3)CC2)s1 | -36.1 |
| CCCNC(=O)Nc1ccc2c(c1)N(S(=O)(=O)CC)CC2 | 36.3 |
| Cc1cc(C)n(CC2CN(c3cnc4ccccc4n3)CCO2)n1 (stereo unspecified) | 29.7 |
| CCOCC1CN(c2ccncn2)Cc2cnn(CC)c21 (stereo unspecified) | 5.67 |
| Cc1ccc([C@]2(O)CC[C@H]3CN(Cc4ccncc4)C[C@H]32)nc1 | 66.4 |
| CC(NC(=O)c1cccs1)C(=O)NS(=O)(=O)c1ccc(C#N)cc1 (stereo unspecified) | 42.1 |
| CCCc1cc(N2CCCC2Cn2cc(C)cn2)n2ncnc2n1 (stereo unspecified) | -60.9 |
| CN1CCCC2(CC1)CCN(C(=O)CCc1ccccc1O)CC2 | 56.5 |
| COC(=O)C(C)N(Cc1cc(C)on1)C1CC1 (stereo unspecified) | 52.2 |
| CS(=O)(=O)N[C@H]1CN(CCOCc2ccccc2)C[C@@H]1C1CC1 | 15 |
| Cc1cccc(CN2CCC3(CCN(c4ncccn4)CC3)C2=O)c1 | 42 |
| CCOC1COC2(CCN(Cc3ccco3)CC2)C1 (stereo unspecified) | -2.35 |
| CN1CCC(c2cccc(Cc3ccccc3)n2)CC1 | 82.7 |

| SMILES | INHIBITION [%] |
| --- | --- |
| Cc1nc(CN2CCN(C(=O)CCC(=O)c3ccccc3)CC2)no1 | -36.4 |
| CCN1CCN(C2CCN(Cc3noc(C)n3)CC2)C1=O | 51.2 |
| CC(C)c1nnc2sc(CC3CN(Cc4ccccc4)CCO3)nn12 (stereo unspecified) | 42.8 |
| CN1CCC/C1=N\S(=O)(=O)c1ccc(NC(=O)CCc2cccs2)cc1 | 27.4 |
| Cc1cc(Nc2cnccn2)nc(C2CCCN(CCO)C2)n1 (stereo unspecified) | 1.62 |
| CC(C)NC(=O)C1CN(C(=O)Cc2ccccc2)CC12CCOCC2 (stereo unspecified) | 53.4 |
| CCN1CCC(CNC(=O)C2(c3cccc(C)c3)CC2)C1 (stereo unspecified) | 37 |
| Cc1ccc(CN2CCN(Cc3ccc4nonc4c3)CC2=O)cc1 | 5.78 |
| OC1(CN2CCCC2)CCCN(c2ncnc3[nH]cnc23)C1 (stereo unspecified) | 13.9 |
| O=C(N1CCOCC1)N1CCC(Nc2ccncn2)CC1 | 29.4 |
| Cc1cccc(C2(C(=O)NC(C)Cn3ccnc3)CC2)c1 (stereo unspecified) | 35.9 |
| COc1ccc(CN2CCC3(CC(=O)N(c4cccc(F)c4)C3)C2)cc1 (stereo unspecified) | 21.1 |
| CCc1ccc(CN2CCC3(CC(C(=O)NCC(C)C)=NO3)C2)o1 (stereo unspecified) | 32.5 |
| Cc1cc(C(F)F)nn1C(C)C(=O)NCc1ncc[nH]1 (stereo unspecified) | -1.21 |
| CCCc1noc(C2CCCCN2C(=O)C2CCCC2)n1 (stereo unspecified) | -11.7 |
| Cc1cc(NC(=O)NCC(c2ccc(C)o2)N2CCOCC2)n(C)n1 (stereo unspecified) | 45.7 |
| CN1CCN(C)c2cc(NC(=O)c3cc[nH]n3)ccc2C1 | 43.1 |
| CNC(=O)CC1CC2(CCN(S(C)(=O)=O)CC2)c2ccccc21 (stereo unspecified) | 6.66 |
| COc1cc(N2C[C@H]3CCN(CCN4CCCC4)C[C@H]3C2)ncn1 | 52.6 |

| SMILES | INHIBITION [%] |
| --- | --- |
| Cc1ccc(NC2CCN(C(=O)COc3ccccc3)CC2)nn1 | -29.7 |
| CSC(C)(C)CNC(=O)NC1CCN(CC(F)F)CC1 | 33.7 |
| CCN(CC)c1ncc(CNCC2CCCn3ccnc32)s1 (stereo unspecified) | 30.8 |
| CS(=O)(=O)CCSc1nnc(Cc2ccccc2F)o1 | 52.6 |
| N[C@@H](Cc1c[nH]cn1)C(=O)N1CCC(Oc2ccc(F)cc2)CC1 | 42.8 |
| CC(=O)N1CCC2(CCN(CC3CCOC3)C2)CC1 (stereo unspecified) | 42.1 |
| CN1CCCC(CNC(=O)N(C)Cc2ccc(Cl)c(F)c2)C1 (stereo unspecified) | 31 |
| CCOCC(O)CN1CCN(C(=O)c2ccsc2)CC1 (stereo unspecified) | 43.4 |
| CNCCNc1ccc(-c2nc(-c3cccc(OC)c3OC)no2)cn1 | 25.8 |
| COCCN(Cc1ccoc1)C(=O)CSc1ccc(F)cc1 | 56.5 |
| CCC(C)N(CCOC)Cc1nc2c(cnn2C)c(=O)[nH]1 (stereo unspecified) | 14.22 |
| N[C@H]1CN(S(=O)(=O)c2ccccc2)C[C@@H]1C1CC1 | 58.3 |
| COc1cc(CC2CC(C(N)=O)=NO2)cc2c1OCO2 (stereo unspecified) | 16.3 |
| c1csc(-c2noc(CCCN3CCCC3Cn3cncn3)n2)c1 (stereo unspecified) | -9.76 |
| COCc1noc(CC2CN(c3ncnc4sc(C)c(C)c34)CCO2)n1 (stereo unspecified) | -12.5 |
| c1ccc(CNc2cc(C3CCCNC3)ccn2)nc1 (stereo unspecified) | 7.775 |
| O=C(N1CCCCC1)N1CCCC(c2ncncc2-c2ccncc2)C1 (stereo unspecified) | 17.1 |
| CSc1ncc(CNCC2(N3CCCCC3)Cc3ccccc3C2)cn1 | 72.4 |
